Screen size: about 68,000 compounds; about 2,700 (4%) showed an effect of 50% or more. Many of the other results were omitted from the sample, so strong results are more common in it than they were.

This assay relates to Plasmodium berghei. Description: Screen against P. berghei liver stage (PbLuc), transformed with Luciferase, at 2uM. The assay is classed as functional, HepG2. The note with it: tested at 2 uM.
As to `CC(=O)NC1CCN(c2ncnc3c2c(C)nn3C)C1` (stereo not given), the INHIBITION was 32.56%.
The figure for `COC(=O)C1CCCN1C(=O)c1ccc(Br)cc1F` (stereo not given) is 61.96%.
The result for `CC(C)c1noc(C[S+]([O-])CC(=O)Nc2cc(F)ccc2F)n1` (stereo not given) reads 12.35%; that for `O=C1CO[C@@H]2CNC[C@H]2N1CC1CC1`, 27.61%.
Regarding `CO[C@@H]1CCN(Cc2ccoc2)C[C@@H]1Cc1ccccc1`, the INHIBITION worked out at 28.46%.
In the case of `COc1ccccc1Oc1ncccc1CNC(=O)C1(C)CCCNC1` (stereo not given), the INHIBITION is on record as 43.27%.
The figure for `Cc1cc(C(C)(O)CNC(=O)C2(C)CCCC2)c(C)o1` (stereo not given) is 65.92%; for `Cc1nc2c(c(NC(C)C)n1)CCN(C(=O)CCO)CC2` it is -13.61%; for `CC(=O)c1c(C)nn(S(=O)(=O)c2ccc(F)cc2)c1C` it is 16.13%.
The figure for `Cc1cccc(OCCN2CCC(c3ccnn3CCO)CC2)c1` is 7.13%; for `CCCS(=O)(=O)N1CCOC2(CCCN(c3ccccn3)C2)C1` (stereo not given) it is 2.39%.
The result for `CC(C)c1cc(C(=O)NC2CCN(CC(N)=O)CC2)nn1C(C)(C)C` reads 0.79%.
With `CCN(C)C[C@@H]1CN(S(=O)(=O)c2cccc(Cl)c2)C[C@@H]1CO`, the INHIBITION is 55.36%.
The result for `Cc1nc(C)c(CC(=O)N2CCC(c3ccn4nccc4n3)CC2)s1` reads 3.58%; that for `CN(Cc1nc2c(cnn2C)c(=O)[nH]1)Cc1ccco1`, 27.5%.
The result for `CCc1nc(CN2CCCN(Cc3noc(C4CC4)n3)CC2)cs1` reads -17.17%.
`CS(=O)(=O)N[C@@H]1CCN(Cc2nccs2)[C@H]1Cc1ccncc1`: the INHIBITION was -11.68%.
On to `Cc1ccc(CN2CCC3(CCC3NS(=O)(=O)c3ccccc3)CC2)o1` (stereo not given), for which the INHIBITION came to 11.18%.
The result for `COc1ccc(CN(C)C(=O)CN2CC(n3cc(C)cn3)C2)cc1F` reads -6.33%.
The figure for `CC(C)NC(=O)c1ccc2c(c1)C(c1nc[nH]n1)CN2S(C)(=O)=O` (stereo not given) is -18.52%; for `Cc1ccccc1C(=O)N1C[C@@H]2C(CN(C)CCc3ccccn3)[C@@H]2C1` (stereo not given in full) it is 56.21%; for `CN(CCNC(=O)c1cnc(-c2ccccc2)nc1)S(C)(=O)=O` it is -50.8%.
For the compound `CC(C#N)NS(=O)(=O)c1cccc(C(C)C)c1` (stereo not given), the INHIBITION is listed as 69.67%.
The result for `O=C(Nc1cccnc1)[C@H]1C[C@H]2OCC[C@H]2N(Cc2ccc(F)cc2)C1` reads 26.62%.
The result for `Cn1ccnc1C(O)c1ccccc1N1CCN(Cc2ccsc2)CC1` (stereo not given) reads -16.2%.
Take `CC(=O)N(Cc1ncc(C)o1)C1CCN(CCc2cnn(C)c2)C1` (stereo not given): the INHIBITION amounted to 9.83%.
The result for `Cc1ccc(-c2cc(CN3CCCC(Cn4cncn4)C3)on2)cc1` (stereo not given) reads -23.18%.
`Cc1ccc(NS(=O)(=O)c2cc3c(c(C(=O)O)c2)OCCO3)cc1C`: the INHIBITION amounted to -19.1%.
The figure for `Cc1nc(CCNC(=O)NCC(c2ccco2)N(C)C)cs1` (stereo not given) is 34.73%.
As to `O=C(c1ccnnc1)N1C[C@@H](OCC2CCOCC2)[C@H]2OCCC[C@H]21`, the INHIBITION was 3.35%.
`CCOCC1CN(Cc2ccncc2)Cc2nn(C)cc21` (stereo not given): the INHIBITION is 7.26%.
The figure for `CC1(C)[C@@H]2CC=C(CN3CCCn4nc(C(=O)O)cc4C3)[C@H]1C2` is -17.07%; for `CCOc1ncnc2c1CCN(S(=O)(=O)CC)CC2` it is 8.41%.
The result for `O=C(NCc1cc[nH]n1)N1CCCCC(N2CCCC2)C1` (stereo not given) reads 8.37%; that for `O=C(NCC1CCCO1)N1CCN(Cc2ccc3c(c2)CCO3)CC1` (stereo not given), 78.42%; that for `Cc1cccc(S(=O)(=O)N2C[C@@H]3C[C@@H](c4nc(C)no4)O[C@@H]3C2)c1`, 0.8%.
As to `O=C(O)c1c(-c2cccnc2)ncc2c1CCN(CC1CCOC1)C2` (stereo not given), the INHIBITION was 21.13%.
The result for `CN(CCOc1ccc(C#N)cc1)CC1CCS(=O)(=O)C1` (stereo not given) reads 14.59%; that for `Cc1cccc(NCCNc2ccc(C#N)cn2)n1`, 60.79%; that for `COc1cc(C)nc(N2CCN(C(=O)CN(C)C(C)C)CC2)n1`, 10.22%.
The figure for `O=C(NCC1CCC2(CCNCC2)CO1)c1cnccn1` (stereo not given) is -13.14%.
The figure for `Cc1ccc(CN2CCOCC2)cc1NCc1ccsc1` is 52.85%.
For the compound `CSc1sc2c(O)cc(=O)[nH]c2c1C(N)=O`, the INHIBITION came out at 15.96%.
The figure for `CCOCCOC(C)C(=O)Nc1ccc2ccn(CCN(C)C)c2c1` (stereo not given) is 27.32%.
The result for `CS(=O)(=O)NCc1cnc2n1CCN(Cc1ccoc1)CC2` reads 50.17%; that for `Cc1cc(CS(=O)(=O)NC2CCCCC2)on1`, 35.46%; that for `CN(C)CCn1c([C@@H]2CCCO2)cc2cccnc21`, 47.82%.
The result for `CCCn1ncc(C(=O)NC(C)c2c(C)nn(CC)c2C)c1C` (stereo not given) reads -21.14%; that for `Cc1ccc2nc(CN3CCN(C4CCCC4)C(=O)C3)cc(O)c2c1`, -87.32%.
Turning to `Fc1cc(Cl)cnc1N1CCCC(c2nccn2Cc2ccncc2)C1` (stereo not given), the INHIBITION was 17.69%.
The result for `CN(C(=O)Cc1cccs1)C1CCN(c2ccccn2)CC1` reads 16.89%; that for `COCCCN1CC2(CCC1=O)CCN(Cc1cc(C(C)C)no1)CC2`, 50.86%.
The result for `COc1ccc(CCC(=O)NC2CCC(O)CC2)cc1OC` (stereo not given) reads -59.24%.
The figure for `COc1ccccc1CC(=O)N1CCC(NCc2ccccn2)CC1` is 57.64%.
With `CCCC1(CO)CCCN(C(=O)CCCn2nc(C)cc2C)C1` (stereo not given), the INHIBITION is reported as 1.1%.
The figure for `CCCS(=O)(=O)N1CCC2(CC1)CCn1c(-c3cnn(C)c3)cnc12` is 18.05%; for `Cc1noc(C)c1CN1CC[C@H]2OCC[C@@H](C(=O)N3CCCO3)[C@@H]2C1` it is -13.8%; for `COc1cccc(CN2CCCC(c3nn(C)c4nccnc34)C2)c1` (stereo not given) it is 22.81%.
The result for `COc1ccnc(N2CCN(C(=O)CN3CCOCC3)CC2)n1` reads -19.35%; that for `CCC(C)NC(=O)c1cc(S(=O)(=O)N2CCCC2)c(C)s1` (stereo not given), 53.12%.
Consider `COC(=O)CSc1nnc(CCNC(=O)OC(C)(C)C)o1`, for which the INHIBITION is reported as 25.59%.
The result for `COCCOCC(=O)N1CCC(O)(c2ccc3nc(C)ccc3c2)CC1` reads -3.38%; that for `Cc1ccc(CCNC(=O)NCc2cccc(OC(F)F)c2)cn1`, -16.71%.
The result for `Cc1cnn(CC2CCCN2CC(=O)Nc2nc(C)cs2)c1` (stereo not given) reads -54.73%.
The figure for `CN(CCc1ccncc1)CCc1nccs1` is 78.24%; for `Cc1cc(N2CCC(O)(CN(C)C(=O)CCCN)C2)c2cnccc2n1` (stereo not given) it is -14.93%; for `COC(=O)c1cc2n(n1)CCCN(C(=O)Cc1c[nH]c3ccccc13)C2` it is 19.27%.
For `Cc1nc(CNc2ncc(Br)cn2)n[nH]1`, the INHIBITION is 33.78%.
Consider `Cc1ccc(OCC(C)NS(C)(=O)=O)cc1` (stereo not given), for which the INHIBITION is recorded as 41.84%.
In the case of `COc1ncnc(N(C)C)c1NC(=O)Cc1c[nH]c2ccc(F)cc12`, the INHIBITION turned out to be 62.92%.
The figure for `Cn1cc(C(=O)N2CCCC(c3cc(O)n(C)n3)C2)cn1` (stereo not given) is 27.39%.
Take `CCNC(=O)c1ncn2c1CN(C)S(=O)(=O)c1ccccc1-2`: the INHIBITION came out at -64.43%.
The result for `CCN(Cc1ccncc1)C1CCCN(Cc2ccc(F)cc2Cl)C1` (stereo not given) reads 32.26%; that for `CCn1nc(C)cc1S(=O)(=O)N1CCC2(CC(=O)NC2=O)C1` (stereo not given), 5.28%; that for `CN(Cc1ccco1)[C@@H]1CN(C(=O)c2ccnnc2)[C@@H]2CCCO[C@H]12`, 7.08%.
The figure for `CCS(=O)(=O)N1CCCC(c2ccnc(N(C)C)c2)C1` (stereo not given) is 59.91%; for `Cc1ncc(CNC2CCCN(Cc3noc(C4CC4)n3)C2)s1` (stereo not given) it is 18.46%.
The result for `CC(=O)Nc1ccc(CNC2CC(=O)N(Cc3cccc(F)c3)C2)cc1` (stereo not given) reads -34.5%; that for `CC(C)(C)S(=O)(=O)CCNC(=O)NCCCc1cccc(F)c1`, 26.02%; that for `COCCC(=O)N1CCc2c(CNc3ncccn3)cncc2C1`, 17.77%.
Consider `COc1cccc(Nc2nc(-c3ccncc3)nc3c2CNCC3)c1`, for which the INHIBITION worked out at 12.6%.
The figure for `CC(O)c1cccc(Nc2nc(NCCO)c3ccccc3n2)c1` (stereo not given) is 60.26%.
The result for `Cc1ccc(NC(=O)N(CCO)CCO)c(OCc2ccccc2)c1` reads 68.73%; that for `CC(=O)NCCNC(=O)C1(N2CCCCC2)Cc2ccccc2C1`, 10.91%.
The figure for `Cn1c(-c2ccccc2Cl)nc2cc(C(=O)NCCOCCO)cnc21` is 2.7%; for `CC(C)N(C)Cc1cn2c(n1)CN(C(=O)Cc1ccccc1)CC2` it is -47.56%.
For the compound `O=C(NCc1cccnc1)[C@H]1C[C@@H]2CCN(c3ccncn3)C[C@H]2O1`, the INHIBITION turned out to be 23.53%.
Consider `COc1cc2c(cc1-c1nc3c(cnn3C)[nH]1)OCO2`, for which the INHIBITION is given as 21.97%.
As for `COc1ccc(Cn2cc(C(=O)N(C)Cc3ccn[nH]3)nn2)cc1`, the INHIBITION turned out to be 20.71%.
The figure for `Cn1nc2c(cc1=O)CN(Cc1nc(C(C)(C)C)no1)CC2` is 12.91%; for `CCC(=O)N1CCC2(C=C(C(=O)N(C)C)c3ccccc32)CC1` it is -19.05%.
The figure for `CC(C)(C)C(=O)N1C[C@H](c2ccsc2)[C@H]2CN(C3CCCCC3)CC[C@H]21` is 25.41%; for `Cc1cccc(S(=O)(=O)N2CC[C@H]3[C@H]2CCN3c2ncccn2)c1` it is 29.19%.
The figure for `NCc1n[nH]c(=O)n1-c1ccccc1Oc1ccccc1` is 28.73%.
Turning to `CN1CCC(Cc2noc(CCc3nc4ccccc4nc3O)n2)CC1`, the INHIBITION turned out to be -14%.
The figure for `Cc1ccc(CS(=O)(=O)Cc2nc(N)nc(N(C)C)n2)cc1` is -44.8%; for `COc1ccnc(NC2CCN(CC(=O)N3CCCC3)CC2)n1` it is 72.05%; for `c1ccc2oc(N3CCC(c4nncn4C4CC4)CC3)nc2c1` it is 15.02%.
Take `Cc1nc(CN2CCOCC23CCN(c2ccc(C#N)cc2)CC3)cs1`: the INHIBITION is -30.38%.
The figure for `CCN(Cc1ccc2c(c1)OCCO2)S(=O)(=O)N(C)C(C)C` is 63.95%; for `c1ccc(CCN2CCOC(Cn3cccn3)C2)nc1` (stereo not given) it is 23.71%.
The result for `O=C(c1ccc[nH]1)N1CCc2c(COCc3ccncc3)cncc2C1` reads -18.76%; that for `CSc1ccc(C(=O)C2CCCN(C(=O)CCCn3cncn3)C2)cc1` (stereo not given), 49.98%; that for `CNS(=O)(=O)c1ccsc1C(=O)OC`, -12.44%.
The result for `CCN(C(=O)NCc1ccccc1OC(F)F)C(C)c1cccnc1` (stereo not given) reads 38.67%.

For the origin of these results see ChEMBL document CHEMBL4513216, “Probing the Open Global Health Chemical Diversity Library for Multistage-Active Starting Points for Next-Generation Antimalarials” (ACS Infect Dis, 2020).
